Our source for the Potency values is PubChem BioAssay (Tox21).

Assay [1] can be described thus: Nuclear factor erythroid 2-related factor 2/antioxidant responsive element (Nrf2/ARE) small molecule agonists: qHTS cell viability counter screen in human keratinocytes (AID 1919968; active = well fitted curve in the direction sought with a large enough effect in the repeat runs; an effect the other way counts as inactive or inconclusive; note: nearly all actives have a fitted effect of over 55% in size; note: potency is the fitted concentration of half-maximal effect). A digest of the protocol: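 Measured as CellTiter-Fluor fluorescence, this readout tracks cytotoxicity in the same wells as the ARE-luciferase screen. HaCaT reporter cells (1,500/well) received compounds after a 5 h pre-incubation and were exposed for 23 h.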
Background: qHTS replaces the single test concentration by a dilution series.

The target in assay [2] is Gonadotropin-releasing hormone receptor (Homo sapiens) (UniProt P30968). The assay is described as follows: Human gonadotropin-releasing hormone receptor (GnRHR) small molecule agonists, calcium flux assay in GnRHR-HEK293 cells (AID 1920063). Note: nearly all actives have a fitted effect of over 35% in size. An outline of the steps: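 Fluorescence kinetics (480 nm excitation, 540 nm emission; 3 min, 1 s steps) report calcium mobilisation in human GnRHR-HEK293 cells in agonist mode. Dye incubation: 1 h, 37 C.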
Gonadotropin-releasing hormone receptor (Homo sapiens), sequence (P30968 whole entry, looked up): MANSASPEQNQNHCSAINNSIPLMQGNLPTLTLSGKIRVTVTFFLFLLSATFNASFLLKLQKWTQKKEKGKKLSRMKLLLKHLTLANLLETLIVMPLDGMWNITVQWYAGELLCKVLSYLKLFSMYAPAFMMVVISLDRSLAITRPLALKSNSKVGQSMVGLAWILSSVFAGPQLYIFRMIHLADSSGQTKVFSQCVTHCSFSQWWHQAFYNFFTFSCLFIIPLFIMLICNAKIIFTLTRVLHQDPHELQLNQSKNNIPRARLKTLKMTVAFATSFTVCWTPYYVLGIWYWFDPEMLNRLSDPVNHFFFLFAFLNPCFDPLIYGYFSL
In general terms: Calcium flux is commonly read through the fluorescence of an indicator in the cells.

The target in assay [3] is KiSS-1 receptor (Homo sapiens) (UniProt Q969F8). The assay is described as follows: Human kisspeptin (KISS1R) small molecule agonists, calcium flux assay in KISS1R-HEK293 cells (AID 1920064; active = well fitted curve in the direction sought with a large enough effect in the repeat runs; an effect the other way counts as inactive or inconclusive). A digest of the protocol: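 Measures KISS1R agonism through calcium-sensitive dye fluorescence in stably transfected HEK293 cells, read for 3 min after pin-tool compound delivery; 15-point titrations in triplicate.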
KiSS-1 receptor (Homo sapiens), sequence (Q969F8 whole entry, looked up): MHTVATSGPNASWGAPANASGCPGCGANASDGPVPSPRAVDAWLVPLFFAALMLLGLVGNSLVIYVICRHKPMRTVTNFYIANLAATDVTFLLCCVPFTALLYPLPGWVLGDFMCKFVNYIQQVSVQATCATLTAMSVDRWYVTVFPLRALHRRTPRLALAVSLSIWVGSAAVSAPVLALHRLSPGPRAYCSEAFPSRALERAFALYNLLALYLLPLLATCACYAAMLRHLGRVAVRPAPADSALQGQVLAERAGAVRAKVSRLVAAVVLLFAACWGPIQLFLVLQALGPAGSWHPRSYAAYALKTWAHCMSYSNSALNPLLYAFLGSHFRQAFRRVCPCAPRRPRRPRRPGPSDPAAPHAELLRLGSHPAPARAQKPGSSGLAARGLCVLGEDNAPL

Assay [4] in a line: G protein-coupled receptor (GPCR) small molecule agonists, calcium flux assay: HEK293 wild type cell line counter screen (AID 1920065). An outline of the steps:
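Readout: fluorescence at 480 nm excitation/540 nm emission, sampled at 1 s intervals for 3 min. Cells had been cultured 18 h, then dye-loaded 1 h at 37 C before compound or ATP addition.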

Assay [5] in a line: p53 small molecule agonists, cell-based qHTS assay with human liver microsomes (AID 1963577).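 Note: p53 response element beta-lactamase reporter cells with liver microsomes plus NADPH.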 An outline of the steps:
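HLM-supplemented p53RE-bla reporter assay: 16 h compound exposure at 37 C, microsomes and NADPH each 0.5 mg/mL final, read by fluorescence intensity.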

Assay [6] can be described thus: p53 small molecule agonists, cell-based qHTS assay with rat liver microsomes (AID 1963578). An outline of the steps: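 Quantitative HTS of the Tox21 10K library: p53RE-bla cells, rat liver microsomes plus NADPH at 0.5 mg/mL final each, 16 h at 37 C, beta-lactamase fluorescence detection.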
Assay [7] in a line: p53 small molecule agonists, cell-based qHTS assay with human liver microsomes: qHTS cell viability counter screen (AID 1963579). Note: nearly all actives have a fitted effect of over 45% in size. A digest of the protocol:
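Viability of p53RE-bla cells is measured as CellTiter-Glo luminescence following a 16 h, 37 C incubation with compound, liver microsomes from human donors and NADPH.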

Assay [8] can be described thus: p53 small molecule agonists, cell-based qHTS assay with rat liver microsomes: qHTS cell viability counter screen (AID 1963580). Note: nearly all actives have a fitted effect of over 45% in size. A digest of the protocol:
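HCT-116 p53RE-bla, 4,000 cells/well, 5 h pre-incubation; cpd + rat liver microsomes 0.5 mg/mL + NADPH 0.5 mg/mL (final); 16 h, 37 C; CellTiter-Glo, 30 min RT; luminescence.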

Assay [9] in a line: p53 small molecule agonists, cell-based qHTS assay: qHTS cell viability counter screen (AID 1963581). Note: nearly all actives have a fitted effect of over 45% in size. An outline of the steps:
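In the same plates used for the p53 bla reporter, HCT-116 cells given compounds for 16 h at 37 C received CellTiter-Glo; luminescence was recorded 30 min later at room temperature.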

Assay [10] deals with 5-hydroxytryptamine receptor 2A (Homo sapiens) (UniProt P28223). Briefly: 5-hydroxytryptamine receptor 2A (HTR2A) small molecule antagonists, cell-based qHTS assay (AID 1963586). Note: nearly all actives have a fitted effect of over 45% in size. An outline of the steps: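 Antagonist-mode intracellular calcium assay: DOI (4 nM) added after 5 min compound pre-incubation at room temperature to dye-loaded HTR2A-CHO cells. Fluorescence followed for 3 min, sampled every second.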
5-hydroxytryptamine receptor 2A (Homo sapiens), sequence (P28223 whole entry, looked up): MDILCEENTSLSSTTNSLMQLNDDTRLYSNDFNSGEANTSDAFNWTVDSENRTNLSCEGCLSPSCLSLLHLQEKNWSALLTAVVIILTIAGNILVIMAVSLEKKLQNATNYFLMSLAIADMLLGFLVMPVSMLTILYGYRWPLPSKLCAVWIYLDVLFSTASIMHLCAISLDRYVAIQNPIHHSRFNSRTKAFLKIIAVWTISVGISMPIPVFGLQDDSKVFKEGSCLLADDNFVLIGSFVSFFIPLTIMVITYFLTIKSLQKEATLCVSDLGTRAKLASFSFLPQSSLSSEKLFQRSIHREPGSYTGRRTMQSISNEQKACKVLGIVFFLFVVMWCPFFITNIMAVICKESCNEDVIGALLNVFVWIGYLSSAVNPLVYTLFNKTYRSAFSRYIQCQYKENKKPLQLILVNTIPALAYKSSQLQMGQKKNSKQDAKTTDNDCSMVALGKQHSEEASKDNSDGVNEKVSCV

For assay [11], the target named is Muscarinic acetylcholine receptor M1 (Homo sapiens) (UniProt P11229). Briefly: Cholinergic receptor muscarinic 1 (CHRM1) small molecule antagonists, cell-based qHTS assay (AID 1963588). Note: nearly all actives have a fitted effect of over 40% in size. A digest of the protocol:
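CHRM1-CHO calcium-flux assay, antagonist mode. Cells were seeded 18 h, dye-loaded 1 h at 37 C and given compound for 5 min at RT, then acetylcholine was added at 50nM. FDSS fluorescence was read 3 min; 15 concentrations, three runs.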

Assay [12] has the same target. The assay is described as follows: Cholinergic receptor muscarinic 1 (CHRM1) small molecule agonists, cell-based qHTS assay (AID 1963589). Note: nearly all actives have a fitted effect of over 35% in size. A digest of the protocol:
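Each compound was tested at 15 concentrations across three independent runs on dye-loaded CHO cells stably expressing human CHRM1, reading intracellular calcium fluorescence kinetically at 1 sec intervals.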

The nature of assay [13]: cAMP Responsive Elements (CRE) small molecule agonists, cell-based qHTS assay (AID 1963590). An outline of the steps: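 Cell line: CRE-bla HEK 293T; medium DMEM/10% dialyzed FBS/0.1 mM NEAA/1 mM pyruvate/25 mM HEPES; 3 h compound exposure; beta-lactamase FRET readout after 2 h substrate loading at RT.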
Assay [14] is described as follows: cAMP Responsive Elements (CRE) small molecule antagonists, cell-based qHTS assay (AID 1963591; active = well fitted inhibition curve with a large enough effect in the signal ratio in the repeat runs, not every such curve was filed as active; the % refers to the signal ratio). An outline of the steps:
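Inhibition of NKH477-driven (0.25 uM final) CRE-beta-lactamase signal in HEK293T cells, 3 h compound exposure at 37 °C, detected by FRET substrate fluorescence.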

In assay [15] the target is Beta-2 adrenergic receptor (Homo sapiens) (UniProt P07550). The assay is described as follows: Adrenergic beta2 receptor (ADRB2) small molecule antagonists, cell-based qHTS assay (AID 1963592). Note: series mostly up to about 92 µM; nearly all actives have a fitted effect of over 50% in size. An outline of the steps:
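Cells (CHO, stable ADRB2 overexpression) incubated 18-20hr at 37C; compounds added from DMSO; agonist mix (1nM isoproterenol, 100uM IBMX, 25uM Ro-20-1724) added; 0.5hr RT; d2-cAMP and anti-cAMP-cryptate added; 1hr RT; 665/615 nm read.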

The target in assay [16] is D(2) dopamine receptor (Homo sapiens) (UniProt P14416). Briefly: Dopamine D2 receptor (DRD2) small molecule agonists, cell-based qHTS assay (AID 1963594). Note: nearly all actives have a fitted effect of over 35% in size. A digest of the protocol: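 cAMP accumulation in DRD2-HEK293 cells measured by HTRF after 1 h detection; compounds added 10 min before NKH477 (200nM […]) forskolin-analogue stimulation, 30 min at room temperature, with Ro20-1724 present at 0.1 mM final.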
D(2) dopamine receptor (Homo sapiens), sequence (P14416 whole entry, looked up): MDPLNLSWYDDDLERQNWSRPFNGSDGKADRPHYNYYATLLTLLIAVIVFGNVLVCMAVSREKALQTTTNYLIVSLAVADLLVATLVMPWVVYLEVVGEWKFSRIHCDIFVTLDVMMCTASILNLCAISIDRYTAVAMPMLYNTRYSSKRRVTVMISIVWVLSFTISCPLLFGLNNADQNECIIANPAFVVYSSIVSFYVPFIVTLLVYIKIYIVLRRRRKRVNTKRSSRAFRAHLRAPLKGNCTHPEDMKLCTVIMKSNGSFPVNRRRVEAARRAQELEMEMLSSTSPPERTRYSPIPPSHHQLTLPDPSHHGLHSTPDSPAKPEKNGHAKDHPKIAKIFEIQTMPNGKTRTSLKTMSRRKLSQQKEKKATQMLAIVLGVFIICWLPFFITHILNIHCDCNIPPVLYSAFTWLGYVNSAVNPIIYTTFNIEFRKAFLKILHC

Assay [17] can be described thus: p53 small molecule agonists, cell-based qHTS assay (AID 1963582; active = well fitted activation curve with a large enough effect in the signal ratio in the repeat runs, not every such curve was filed as active; the % refers to the signal ratio). An outline of the steps: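 Compounds are pin-transferred in DMSO onto p53RE-bla cells and incubated 16 h at 37 C. The B/G FRET beta-lactamase substrate is then applied for 2 h at RT and fluorescence recorded.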
The target of assay [18] is D(2) dopamine receptor (Homo sapiens) (UniProt P14416). The assay is described as follows: Dopamine D2 receptor (DRD2) small molecule antagonists, cell-based qHTS assay (AID 1963595; active = well fitted inhibition curve with a large enough effect in the signal ratio in the repeat runs, with a control signal flat; the % refers to the signal ratio). An outline of the steps:
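Human DRD2 antagonist qHTS measuring cAMP by HTRF. The cells are exposed to compound for 10 min, then to NKH477 (200 nM) and quinpirole (12 nM) for 30 min at RT, with Ro20-1724 (0.1 mM) present throughout.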

In assay [19] the target is 5-hydroxytryptamine receptor 2A (Homo sapiens) (UniProt P28223). Briefly: 5-hydroxytryptamine receptor 2A (HTR2A) small molecule agonists, cell-based qHTS assay (AID 1963587). Note: nearly all actives have a fitted effect of over 30% in size. A digest of the protocol:
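Kinetic calcium-flux fluorescence (2 min, 1 sec intervals) after compound addition in agonist mode. HTR2A-CHO cells were cultured 18 h, then dye-loaded 1 h at 37 C.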

For assay [20], the target named is Beta-2 adrenergic receptor (Homo sapiens) (UniProt P07550). Briefly: Adrenergic beta2 receptor (ADRB2) small molecule agonists, cell-based qHTS assay (AID 1963593).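 Note: CHO cells stably overexpressing human ADRB2.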 A digest of the protocol:
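CHO cells stably over-expressing ADRB2 were plated overnight at 37C, then dosed with compounds plus a stimulation mix containing 100uM IBMX and 25uM Ro-20-1724 for 0.5hr at room temperature. cAMP was measured by HTRF competition, 1hr.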

A number with no mark means an inactive call. Records with an inconclusive call do not appear. Activity calls are given as the source filed them. Unless noted, calls come from the whole dose curve.

Beta-2 adrenergic receptor (Homo sapiens), sequence (P07550 whole entry, looked up): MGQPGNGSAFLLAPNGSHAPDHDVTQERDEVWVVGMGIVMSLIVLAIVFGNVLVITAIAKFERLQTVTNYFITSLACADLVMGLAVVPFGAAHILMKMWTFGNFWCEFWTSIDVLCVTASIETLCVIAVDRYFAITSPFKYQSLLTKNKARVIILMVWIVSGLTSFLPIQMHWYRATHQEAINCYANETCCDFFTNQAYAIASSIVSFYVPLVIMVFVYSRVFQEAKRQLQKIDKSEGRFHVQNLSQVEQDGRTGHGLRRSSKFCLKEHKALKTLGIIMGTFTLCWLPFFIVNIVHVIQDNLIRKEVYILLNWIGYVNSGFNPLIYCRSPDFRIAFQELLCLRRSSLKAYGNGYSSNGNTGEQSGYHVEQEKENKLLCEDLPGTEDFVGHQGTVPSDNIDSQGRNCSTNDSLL
Muscarinic acetylcholine receptor M1 (Homo sapiens), sequence (P11229 whole entry, looked up): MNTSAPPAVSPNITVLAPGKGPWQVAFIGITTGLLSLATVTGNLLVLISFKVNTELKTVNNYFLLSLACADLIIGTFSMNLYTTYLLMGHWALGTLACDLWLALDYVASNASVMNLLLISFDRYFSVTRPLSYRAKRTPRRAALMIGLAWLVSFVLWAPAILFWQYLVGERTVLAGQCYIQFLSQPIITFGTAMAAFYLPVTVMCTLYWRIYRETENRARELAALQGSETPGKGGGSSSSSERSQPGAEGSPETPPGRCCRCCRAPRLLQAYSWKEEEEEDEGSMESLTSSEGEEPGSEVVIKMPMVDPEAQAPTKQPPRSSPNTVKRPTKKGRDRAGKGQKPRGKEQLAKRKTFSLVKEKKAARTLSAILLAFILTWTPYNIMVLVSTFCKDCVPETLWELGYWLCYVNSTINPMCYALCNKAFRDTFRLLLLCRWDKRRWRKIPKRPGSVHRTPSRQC

`OCCN1CCN(CCO)CC1`: the Potency entry in assay [1], in assay [2], in [3], in assay [4], in assay [5] and in assay [6] was “inactive” in each case. The Potency result in assay [7], in assay [8], in assay [9], in assay [10], in assay [11] and in [12] was “inactive” each time. For the same compound, the Potency result in assay [13], in assay [14], in assay [15] and in assay [16] was “inactive” in each case.

Regarding `O=C(c1ccccc1)C1CCCCC1`, the Potency result in [1], in [2], in assay [3], in assay [4], in assay [5] and in assay [6] was “inactive” throughout. Also, the Potency entry in assay [7], in assay [8], in [17], in [10], in assay [11] and in [12] was “inactive” throughout. Moreover, the Potency entry in assay [13], in [14], in assay [15], in assay [16] and in assay [18] was “inactive” in each case.

Take `CC(=O)c1c(C)c([N+](=O)[O-])c(C(C)(C)C)c([N+](=O)[O-])c1C`: the Potency result in [1], in assay [2], in assay [3], in assay [4], in assay [5] and in assay [6] was “inactive” throughout. For the same compound, the Potency entry in [7], in assay [8], in assay [10], in assay [19], in assay [11] and in assay [12] was “inactive” in each case. In addition, the Potency result in assay [14], in [15], in assay [20], in assay [16] and in assay [18] was “inactive” throughout.

Take `C(=C\c1ccccc1)/CN1CCN(C(c2ccccc2)c2ccccc2)CC1`: the Potency in assay [1] was 13.3 µM (active). For the same compound, the Potency result in assay [2], in assay [3], in assay [4], in assay [5], in [6] and in assay [7] was “inactive” each time. Besides, the Potency entry in [8], in assay [17], in [15] and in assay [16] was “inactive” throughout.

Take `O=C1CCCCCCCCCCCCCCO1`: the Potency result in assay [1], in assay [2], in assay [3], in assay [4], in assay [5] and in assay [6] was “inactive” each time. For the same compound, the Potency result in assay [7], in [8], in assay [9], in assay [10], in assay [19] and in assay [11] was “inactive” each time. Also, the Potency result in assay [12], in [13], in assay [14], in assay [15], in [16] and in assay [18] was “inactive” throughout.

For the compound `Nc1ccn([C@H]2CS[C@@H](CO)O2)c(=O)n1`, the Potency result in [1], in assay [2], in assay [3], in assay [4], in assay [5] and in assay [6] was “inactive” each time. For the same compound, the Potency result in assay [7], in assay [8], in [9], in [17], in assay [13] and in assay [14] was “inactive” throughout. For the same compound, the Potency entry in [15], in [16] and in assay [18] was “inactive” in each case.

Turning to `CC1(C)CCC[C@]2(C)[C@H]3CC(=O)O[C@]3(C)CC[C@@H]12`, the Potency result in assay [1], in assay [2], in [3], in [4], in assay [5] and in assay [6] was “inactive” throughout. The Potency result in [7], in assay [8], in [9], in assay [10], in assay [12] and in assay [15] was “inactive” in each case. The Potency result in assay [16] was “inactive”.

Regarding `O=C1NC(=O)[C@@H]2CC=CC[C@H]12`, the Potency entry in assay [1], in assay [2], in assay [3], in assay [4], in assay [5] and in [6] was “inactive” throughout. Besides, the Potency result in assay [7], in assay [8], in [9], in assay [10], in [19] and in assay [12] was “inactive” throughout. Further, the Potency entry in assay [15], in assay [20], in assay [16] and in assay [18] was “inactive” each time.
